The values that follow come from PubChem BioAssay (Tox21).

Experiment [1] can be described thus: A CellTox Green Cytotoxicity Assay to monitor cytotoxicity in HEK293 cells - 16 hour (AID 1224888). Also: nearly all actives have a fitted effect of over 35% in size. In short, it runs like this: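 Cells (HEK293, 600/well) and dye reagent are dispensed together. After 5 h at 37 C, 23 nL compound is pinned in. Plates stay at 37 C for 40 h with fluorescence read at 0h, 8h, 16h, 24h, 32h and 40h.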
Experiment [2] in a line: qHTS RealTime-Glo MT Cell Viability Assay in HepG2 cells - 0 hour (AID 1224889). Also: nearly all actives have a fitted effect of over 50% in size. An outline of the steps:
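Cells + NanoLuc/prosubstrate dispensed (600 cells/well) → 5 h at 37 C/5% CO2 → compounds in DMSO transferred → 40 h incubation at 37 C, luminescence read at 0, 8, 16, 24, 32, 40 h.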

The nature of experiment [3]: A CellTox Green Cytotoxicity Assay to monitor cytotoxicity in HepG2 cells - 8 hour (AID 1224890). Also: nearly all actives have a fitted effect of over 45% in size. An outline of the steps:
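Cells and non-lytic dye reagent are dispensed together (600 HepG2 cells/well) and incubated 5 h before DMSO compound transfer. Kinetic fluorescence is then recorded in the same wells during 40 h at 37 C.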

Experiment [4] in a line: qHTS assay to identify small molecule antagonists of the estrogen receptor alpha (ER-alpha) signaling pathway using the BG1 cell line in the presence of 0.1 nM 17-beta-estradiol - cell viability counter screen (AID 1259241). Also: nearly all actives have a fitted effect of over 40% in size. In short, it runs like this: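 CellTiter-Fluor read (30 min, 37C) on ER-alpha/ERE-luc VM7Luc4E2 cells; 22 hr compound treatment; agonist 0.1 nM E2 final; same-well multiplex.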
In general terms: Quantitative high-throughput screening tests each substance at several concentrations.

A short description of experiment [5]: qHTS assay to identify small molecule antagonists of the androgen receptor (AR) signaling pathway using the MDA cell line in the presence of 0.5 nM R1881 - cell viability counter screen (AID 1259242). Also: nearly all actives have a fitted effect of over 45% in size. In short, it runs like this:
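Steps: plate MDA-kb2 cells, rest 5 hr at 37C without CO2; pin in compounds in DMSO; add R1881 to 0.5 nM final; incubate 16 hr; add CellTiter-Fluor, 30 min; read fluorescence.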

Experiment [6] addresses Estrogen receptor (Homo sapiens) (UniProt P03372). Put plainly: qHTS assay to identify small molecule antagonists of the estrogen receptor alpha (ER-alpha) signaling pathway using the BG1 cell line in the presence of 0.1 nM 17-beta-estradiol (AID 1259244). Also: nearly all actives have a fitted effect of over 50% in size. In short, it runs like this:
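Antagonist mode: compounds in DMSO are pinned onto VM7Luc4E2 reporter cells, 0.1 nM final 17beta-estradiol is added, and after 22 h at 37C luciferase luminescence is measured with ONE-Glo.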

Experiment [7] can be described thus: qHTS assay to identify small molecule HDAC inhibitors (AID 1259364).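 Also: wild-type HCT-116 cells with endogenous class I/II HDAC activity; top concentration of the series differs between compounds; nearly all actives have a fitted effect of over 45% in size.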 An outline of the steps: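 Cells (HCT-116, wild type) are seeded at 1,500 per well, incubated overnight, treated with compound in DMSO for 2 hr, then developed with HDAC-Glo I/II reagent for 30 min at room temperature.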
Experiment [8] in a line: qHTS assay to identify small molecule HDAC inhibitors - cell viability counter screen (AID 1259365). Also: series mostly up to about 92 µM; nearly all actives have a fitted effect of over 50% in size. An outline of the steps:
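To flag cytotoxic hits, 1,500 wild-type HCT-116 cells per well, plated the day before, receive test compounds for 2hr at 37 C before CellTiter-Glo reagent and a luminescence read.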

Experiment [9] can be described thus: qHTS assay to identify small molecule phospholipidosis (PLD) inducers (AID 1259344; active = well fitted curve in the direction sought with a large enough effect; an effect the other way counts as inactive or inconclusive; also: potency is read from the fitted curve at half-maximal effect). An outline of the steps: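 Accumulated phospholipid, stained red by LipidTOX during 24 h compound treatment of HepG2 cells at 37 C, is quantified from images as pit number and intensity, normalised per cell using Hoechst-stained nuclei.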

A number with no mark means an inactive call. Inconclusive results are not listed. Activity calls are given as the source filed them. Unless noted, calls follow the shape of the dose curve; as a rule, active = well fitted curve in the direction sought with a large enough effect in the repeat runs; inconclusive = weak or mixed curves; inactive = no such curve, though single readings can be large; an effect the other way counts as inactive or inconclusive.
% is scaled to controls: 0 for no effect and ±100 for the full control effect.

Estrogen receptor (Homo sapiens), sequence (P03372 whole entry, looked up): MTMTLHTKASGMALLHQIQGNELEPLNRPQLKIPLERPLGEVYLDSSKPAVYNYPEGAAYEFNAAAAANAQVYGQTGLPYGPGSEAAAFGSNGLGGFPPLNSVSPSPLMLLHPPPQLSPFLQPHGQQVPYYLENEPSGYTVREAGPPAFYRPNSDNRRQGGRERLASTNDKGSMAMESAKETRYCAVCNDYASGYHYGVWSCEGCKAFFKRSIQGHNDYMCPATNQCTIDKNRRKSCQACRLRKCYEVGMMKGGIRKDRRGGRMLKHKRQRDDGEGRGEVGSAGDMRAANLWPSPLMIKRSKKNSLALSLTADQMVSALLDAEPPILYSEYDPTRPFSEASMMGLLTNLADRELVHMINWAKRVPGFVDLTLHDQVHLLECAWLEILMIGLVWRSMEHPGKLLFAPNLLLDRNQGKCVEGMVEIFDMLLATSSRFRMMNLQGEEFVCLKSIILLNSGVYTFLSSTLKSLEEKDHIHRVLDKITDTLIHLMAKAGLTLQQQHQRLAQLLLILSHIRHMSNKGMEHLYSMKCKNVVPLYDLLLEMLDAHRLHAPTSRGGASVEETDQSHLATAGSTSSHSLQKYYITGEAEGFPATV

As to `CCO[Si](CC(C)C)(OCC)OCC`, the Potency entry in [1], in experiment [2], in experiment [3] and in experiment [7] was “inactive” each time. The outcome in [4], in [5], in experiment [6] and in experiment [8] was inactive.
On to `C[C@H]1COc2c(C3(N)CC3)c(F)cc3c(=O)c(C(=O)O)cn1c23`, for which the Potency entry in [1], in experiment [2], in experiment [3], in [9] and in [7] was “inactive” throughout. Besides, the outcome in experiment [4], in experiment [5] and in [8] was inactive.
On to `COc1ccccc1N1CCN(CC(O)COc2cc(OC)c(OC)c(OC)c2)CC1` (stereo unspecified), for which the Potency result in [1], in experiment [2], in experiment [3] and in [7] was “inactive” throughout. The result in experiment [4], in experiment [5], in experiment [6] and in experiment [8] was inactive.
Take `C/C=C/C(=O)CCCC`: the Potency result in experiment [1], in experiment [2], in [3] and in experiment [7] was “inactive” throughout. In addition, the result in experiment [4], in experiment [5], in experiment [6] and in experiment [8] was inactive.
As for `O=S(=O)(O)c1cc(I)c(O)c2ncccc12`, the Potency entry in experiment [1], in experiment [2], in [3], in experiment [9] and in [7] was “inactive” throughout. In addition, the result in [4], in [5] and in experiment [8] was inactive.
As to `CC[C@@]1(c2ccccc2)NC(=O)N(C)C1=O`, the Potency entry in experiment [1], in [2], in experiment [3], in experiment [9] and in experiment [7] was “inactive” each time. The result in experiment [4], in experiment [5] and in [8] was inactive.
Take `CC(=O)SC[C@@H](C)C(=O)N1CCC[C@H]1C(=O)N[C@@H](Cc1ccccc1)C(=O)O`: the Potency entry in experiment [1], in experiment [2], in [3] and in experiment [7] was “inactive” throughout. Further, the result in experiment [4], in experiment [5] and in experiment [8] was inactive. Besides, the Potency in [9] was 3.55 µM (active).
Take `C=C(C)C(=O)OCCOC1CC2CC1C1C=CCC21` (stereo unspecified): the Potency result in [1], in experiment [2], in experiment [3] and in experiment [7] was “inactive” in each case. The result in experiment [4], in experiment [5] and in [8] was inactive.
Turning to `Cc1ccccc1OCC(=O)O`, the Potency entry in [1], in experiment [2], in experiment [3] and in [7] was “inactive” throughout. Further, the outcome in experiment [4], in [5] and in experiment [8] was inactive.
Take `CC(=O)Oc1ccc(C(C)=O)cc1`: the Potency entry in [1], in [2], in [3] and in experiment [7] was “inactive” throughout. The result in [4], in experiment [5] and in experiment [8] was inactive.
Take `N=C(N)N1CCc2ccccc2C1`: the activity change in [1] is -13.7% [at 6.97 µM, active compounds read high]. Moreover, the activity change, negative = cytotoxicity in [2] was -7.09% [at 6.97 µM]; in [4], 9.23% [at 8.39 µM]; in experiment [8] it was -4.02% [at 8.39 µM]. Moreover, the cytotoxicity increase in experiment [3] was -13.8% [at 6.97 µM]. For the same compound, in [5], the viability change, negative = cytotoxic is -5.28% [at 8.39 µM]. Further, the Potency result in experiment [9] is “inactive”. In addition, in experiment [7], the activity change, negative = inhibition was 3.09% [at 8.39 µM].
As to `CC(=O)OC/C=C(/C)CCC=C(C)C`, the Potency result in [1], in experiment [2], in experiment [3] and in [7] was “inactive” in each case. The outcome in [4], in [5] and in experiment [8] was inactive.
With `CCOc1ccccc1OCCN[C@H](C)Cc1ccc(OC)c(S(N)(=O)=O)c1`, the Potency entry in experiment [1], in [2], in [3], in [9] and in [7] was “inactive” each time. For the same compound, the result in experiment [4], in experiment [5] and in [8] was inactive.
Regarding `C=CCON/C(CCC)=C1\C(=O)CC(C)(C)C(C(=O)OC)=C1O`, the Potency entry in experiment [1], in [2], in experiment [3] and in experiment [7] was “inactive” throughout. Also, the outcome in experiment [4], in experiment [5] and in experiment [8] was inactive.
`CCOCCOCCOC(C)=O`: the Potency entry in experiment [1], in experiment [2], in experiment [3] and in experiment [7] was “inactive” throughout. The result in experiment [4], in experiment [5] and in experiment [8] was inactive.
For `C[n+]1ccccc1/C=N/O`, the Potency result in experiment [1], in experiment [2], in [3], in experiment [9] and in [7] was “inactive” in each case. For the same compound, the outcome in experiment [4], in experiment [5] and in [8] was inactive.
Regarding `CCCC(=O)CC`, the Potency entry in experiment [1], in experiment [2], in experiment [3] and in experiment [7] was “inactive” throughout. Also, the outcome in experiment [4], in experiment [5] and in experiment [8] was inactive.
In the case of `O=C1CC2(CCCC2)CC(=O)N1CCNCC1COc2ccccc2O1` (stereo unspecified), the Potency result in [1], in experiment [2], in experiment [3], in experiment [9] and in [7] was “inactive” in each case. The result in [4], in [5] and in [8] was inactive.
Take `Cc1ccc(O)c(C(=O)c2ccccc2)c1`: the Potency result in [1], in experiment [2], in experiment [3] and in experiment [7] was “inactive” each time. For the same compound, the result in experiment [4], in [5] and in experiment [8] was inactive.
Turning to `C=CCCCCCCCCCCCCCC`, the activity change in experiment [1] is -0.657% [at 15.8 µM, active compounds read high]. In addition, the activity change, negative = cytotoxicity in experiment [2] is 10.7% [at 15.8 µM]; in experiment [4], 0.733% [at 19 µM]; in experiment [8], 1.69% [at 19 µM]. For the same compound, the cytotoxicity increase in experiment [3] was 8.14% [at 15.8 µM]. The viability change, negative = cytotoxic in experiment [5] was 1.94% [at 19 µM]. Besides, the activity change, negative = inhibition in [7] is 0.0889% [at 19 µM].
With `O=C(OOC(=O)c1ccccc1)c1ccccc1`, the Potency result in experiment [1], in experiment [2], in experiment [3], in experiment [9] and in experiment [7] was “inactive” throughout. Besides, the result in experiment [4], in experiment [5] and in experiment [8] was inactive.
For the compound `CC(C)(C)C(=O)NCCCC(=O)O`, the Potency result in [1], in experiment [2], in experiment [3], in [9] and in [7] was “inactive” each time. Further, the result in [4], in experiment [5] and in experiment [8] was inactive.
`O=C(O)P(=O)(O)O`: the Potency entry in experiment [1], in [2], in experiment [3], in experiment [9] and in experiment [7] was “inactive” in each case. The result in experiment [4], in experiment [5] and in experiment [8] was inactive.
Take `Clc1cc(Cl)c(Cl)c(Cl)c1Cl`: the Potency result in [1], in [2], in experiment [3] and in [7] was “inactive” throughout. Further, the outcome in experiment [4], in experiment [5] and in [8] was inactive.
On to `Cc1cc(C)c(N)c(Cl)c1`, for which the Potency result in [1], in experiment [2], in [3] and in experiment [7] was “inactive” throughout. Also, the outcome in experiment [4], in experiment [5] and in experiment [8] was inactive.
For `Cc1cc(N)no1`, the Potency result in [1], in [2], in [3] and in [7] was “inactive” each time. Further, the outcome in experiment [4], in experiment [5] and in experiment [8] was inactive.
